# ELG1 repair inh: blocks ELG1-dependent DNA repair in HEK293T cells; HEK293T ELG1-luciferase reporter, luminescence, 16 h; DNA damage induced by 5-fluorouridine; Potency, µM (series often up to 46.1 µM), hits mostly inhibitors; 2.3% of 330,000 active; AID 504467; also: nearly all actives have a fitted effect of over 55% in size
#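 DMSO vehicle served as the neutral condition. Each well held 2,000 cells given 5-fluorouridine plus compound; after 16 hr at 37 °C/5% CO2, ONE-Glo was added and luciferase measured 30 min later.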
# SW480 rerep: inducers of DNA re-replication in SW480 colon cancer cells. SW480 DNA re-replication, Hoechst DNA content imaging, 48 h. Potency, µM (doses to about 46.1 µM), actives largely listed as activators. 1.8% of 340,000 active. AID 624297; also: nearly all actives have a fitted effect of over 55% in size
#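 Image-based read-out: total Hoechst fluorescence of nuclei (405 nm excitation, 500-530 nm emission), with hits raising the fraction of high-intensity nuclei. SW480 colon cells incubated 48 hr with compounds at 37 C.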
# VP16 counter: counter-screen for ROR gamma inhibitors: Gal4-VP16 reporter | Drosophila S2 Gal4-VP16 UAS-luciferase, luminescence, 20 h | Potency, µM (series often up to 53.6 µM), usual class: inhibitors | 3.5% of 310,000 active | AID 2546;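 also: Gal4-VP16 expression switched on by copper sulfate through the metallothionein promoter; nearly all actives have a fitted effect of over 50% in size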
# MCF10A rereplic: DNA re-replication induction in MCF 10a cells; MCF 10A DNA re-replication, Hoechst nuclear intensity, 48 h; Potency, µM (highest dose often 46.1 µM), most hits filed as activators; 2.9% of 350,000 active; AID 624296; also: nearly all actives have a fitted effect of over 50% in size
# RORg inh: inhibitors of mouse ROR gamma transcriptional activity | 5.4% of 310,000 active | Potency, µM (doses to about 53.6 µM), most hits filed as inhibitors | AID 2551 | Drosophila S2 Gal4-RORgamma UAS-luciferase reporter, 20 h | P51450; also: nearly all actives have a fitted effect of over 60% in size
# Target sequence (P51450 whole entry, looked up, the tested form may be a part): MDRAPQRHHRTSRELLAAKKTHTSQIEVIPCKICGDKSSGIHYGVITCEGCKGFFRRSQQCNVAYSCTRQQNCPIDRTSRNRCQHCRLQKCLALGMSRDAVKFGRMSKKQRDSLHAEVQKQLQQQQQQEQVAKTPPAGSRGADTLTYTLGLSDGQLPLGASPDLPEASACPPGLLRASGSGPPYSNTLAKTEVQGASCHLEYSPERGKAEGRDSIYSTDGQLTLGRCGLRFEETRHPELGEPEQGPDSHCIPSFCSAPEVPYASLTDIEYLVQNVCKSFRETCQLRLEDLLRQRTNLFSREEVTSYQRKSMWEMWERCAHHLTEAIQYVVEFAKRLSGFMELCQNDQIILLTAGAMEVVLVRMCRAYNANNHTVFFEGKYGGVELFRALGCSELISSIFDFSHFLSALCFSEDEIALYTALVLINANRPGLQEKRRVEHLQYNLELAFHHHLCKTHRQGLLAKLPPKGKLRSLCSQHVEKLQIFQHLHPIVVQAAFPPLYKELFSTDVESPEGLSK
#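 Schneider cells (Drosophila), stable Gal4 DBD–ROR gamma + UAS-luc; 1 hr cmpd preincubation; Cu2+ induction 700 uM final; 20 hr ambient; luminescence.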
# A number is an active result; n = inactive; u = inconclusive; x = no result given; [ ] = remark or other dose. This is a sample that favours compounds with a hit; in the whole collection about 10% have one here. Calls follow the shape of the dose curve; as a rule, active = well fitted curve in the direction sought with a large enough effect; inconclusive = small, poorly fitted or top-dose-only effect, or another doubt; inactive = no such curve, though single readings can be large; an effect the other way counts as inactive or inconclusive.
SMILES,ELG1 repair inh,SW480 rerep,VP16 counter,MCF10A rereplic,RORg inh
CCCC(C)C(=O)Nc1nc(C)c(-c2csc(Nc3cc(OC)ccc3OC)n2)s1 (stereo unspecified),18µM,n,u,u,u
COc1cccc(Cn2c(=O)c(-c3cccc(C#N)c3)nc3cnc(OC)nc32)c1,x,x,n,x,n
Cc1[nH]c2ccccc2c1/C=N/NC(=O)CCC(=O)NCc1ccccc1,n,u,n,n,n
O=C(Nc1ccccc1)c1ccc(F)c(S(=O)(=O)N2CCOCC2)c1,14.6µM,n,n,n,u
CCC1CCCCN1C(=S)NC(=O)c1cc(S(=O)(=O)N2CCOCC2)ccc1C (stereo unspecified),n,u,4µM,n,2.2µM
CCCCNC(=S)Nc1ccc([N+](=O)[O-])cc1,n,n,n,18.4µM,n
N#C/C(=C\c1ccc(OCCN2CCOCC2)cc1)C(=O)Nc1ccc(S(N)(=O)=O)cc1,n,n,n,n,n
CCOc1cccc(-c2c(C(=O)N/N=C/c3ccncc3)nnn2-c2nonc2N)c1,u,n,n,n,n
CCCCn1c(=S)[nH]c2c(oc3ccc(Cl)cc32)c1=O,n,x,u,x,1.1µM
CCN(CC(=O)Nc1c(F)cccc1F)C(=O)C1CCN(S(=O)(=O)c2ccccc2C(=O)OC)CC1,x,n,x,n,x
C[C@@H]1CCC2[C@](C)(CO)[C@@H](O)CC[C@]2(C)[C@@]12C[C@](CO)(CC(=O)O)CO2 (stereo partly specified),n,n,n,n,n
CCCn1c(-c2nonc2N)nc2ccccc21,16µM,n,n,n,n
S=c1[nH]c2ccccc2n2cccc12,u,n,5.6µM,n,0.89µM
Cc1ccc(N2CCN(C(=O)c3cccc([N+](=O)[O-])c3)CC2)cc1Cl,u,n,n,n,n
CCOC(=O)N1CCN=C1SCc1ccc(C(F)(F)F)cc1,n,n,n,n,n
Cc1c(CCOC(=O)CC23CC4CC(CC(C4)C2)C3)sc[n+]1CC(=O)c1ccccc1,n,n,4.5µM,u,u
Cc1noc(C)c1C(=O)N1CCC2(CC1)CCN(c1ccccn1)CC2,x,x,n,x,n
Cc1cc2nc(CCN(Cc3cccnc3)C(=S)Nc3ccccc3)[nH]c2cc1C,u,n,n,16µM,14µM
COC(=O)C(CCCCN1C(=O)C2C3C=CC(C3)C2C1=O)N1C(=O)C2C3C=CC(C3)C2C1=O (stereo unspecified),n,n[9.22 µM],n,n,n
CCC1=C(c2ccc(C)cc2)S(=O)(=O)N=C1N1CCC(C(=O)NCCCN2CCCCC2C)CC1 (stereo unspecified),n,n,n,n,n
COc1ccc(C(C)NCCC(c2ccc(OC(C)C)cc2)c2ccccc2OC)cc1 (stereo unspecified),u,u,u,23µM,u
COc1ccccc1-n1cnc2cc(C(=O)NCCCN3CCOCC3)ccc21,n,n,x,n,n[0.365 µM]
Cc1nc(-c2ccccc2)nc2[nH]c(=O)n(-c3ccccc3)c(=O)c12,u,n,n,n,u
CC1(C)CC(=O)C=C(c2cccc(Cl)c2O)C1,n,n,x,n,x
O=C(NCc1cccnc1)/C(=C/c1ccc(-c2ccc(Cl)cc2)o1)S(=O)(=O)c1ccccc1,u,9.2µM,20µM,9.2µM,u
SMILES,ELG1 repair inh,SW480 rerep,VP16 counter,MCF10A rereplic,RORg inh
CCOC(=O)C1CCCN(C(=O)c2ccccc2SCCOC)C1 (stereo unspecified),n,u,n,21µM,n
c1ccc(Oc2c3ccccc3nc3ccccc23)cc1,n,u,n,18.4µM,n
C/C(=N\NC(=O)c1ccc(NS(=O)(=O)c2cccs2)cc1)c1ccccn1,3.7µM,u,n,u,n
Cc1ccc(NC(=O)c2ccc(NCCN)c([N+](=O)[O-])c2)cc1,u,u,n,n,6.31µM
O=C(CCc1nnc2n(Cc3ccc(F)cc3)c(=O)c3ccccc3n12)N1CCN(c2ccccn2)CC1,15µM,n,n,n,n
Clc1ccc(CNc2ccc(CNc3ncn[nH]3)cc2)c(Cl)c1,u,u,13µM,u,u
C=CCOC(=O)C(C#N)c1nc2ccccc2nc1N1CCN(c2ccccc2OC)CC1 (stereo unspecified),13µM,n,n,u,n
Cc1ccc(Nc2nc(N)nc(CN3CCN(Cc4ccc5c(c4)OCO5)CC3)n2)cc1Cl,u,n,n,u,n
CC(C)COc1ccc(C(=O)Nc2ccc([N+](=O)[O-])cc2)cc1,1.46µM,n,n[10 µM],n,n
CCOC(=O)N1CCN(C(=O)c2cnn3c(C(F)(F)F)cc(-c4cccs4)nc23)CC1,6.5µM,n,n[10 µM],n,n
COc1ccc2c(c1)C(=O)[C@H](OC(=O)NCc1ccc3c(c1)OCO3)[C@@H](c1ccc(OC)c(Br)c1)O2,x,x,n,x,n
CCOC(=O)c1c(NC(=O)COC(=O)c2ccccc2NC)sc(C(=O)N(C)C)c1C,18.3µM,n,n,n,n
CCN(CC)CCNC(=O)C1(c2ccccc2)CCCCC1,x,n,x,n,x
N#Cc1c(C(F)(F)F)cc(-c2cccs2)nc1SCC(=O)O,n,n,n,n,n
COc1cccc(/C=N/Nc2ncnc(Cl)c2N)c1O,n,u,3.16µM,u,1.78µM
COCCN(C(=O)COC(=O)CCCOc1ccccc1)c1c(N)n(Cc2ccccc2)c(=O)[nH]c1=O,n,n,x,n,x
CCCN(C(=O)COC(=O)c1[nH]c(C)c(C(=O)OC)c1C)c1c(N)n(Cc2ccccc2)c(=O)[nH]c1=O,u,n,x,n,x
COc1ccccc1-c1sc2cc3c(cc2c1-c1ccc(OCCN2CCCCC2)cc1)OCO3,n,n,x,10µM,x
Cc1ccc(NC(=S)Nc2cc(C(=O)O)ccc2N2CC3CC(C2)c2cccc(=O)n2C3)cc1C (stereo unspecified),n,u,20µM,u,5µM
Cc1c(OCC(=O)Nc2cccnc2)ccc2c3c(c(=O)oc12)CCC3,u,n,n,n,n
COc1ccc(C2/C(=C(/O)c3ccc(F)cc3)C(=O)C(=O)N2CCCN2CCOCC2)cc1OC (stereo unspecified),n,n,n,n,n
Cc1ccc(C2=NN(C(=O)CN3CCN(C4CCS(=O)(=O)C4)CC3)C(c3ccco3)C2)cc1 (stereo unspecified),n,n,x,n,x
Cc1c(Nc2cc(N3CCOCC3)c3nonc3c2[N+](=O)[O-])c(=O)n(-c2ccccc2)n1C,n,x,n,x,n
CC(C)(C)OC(=O)[C@H](Cc1ccccc1)NC(=O)c1nc[nH]c1C(=O)N[C@@H](Cc1ccccc1)C(=O)OC(C)(C)C,u,n,u,n,7.9µM
CCN(C(=S)NC(=O)C1CC1)c1ccccc1,n,n,u,n,u
SMILES,ELG1 repair inh,SW480 rerep,VP16 counter,MCF10A rereplic,RORg inh
Cc1cc(C(=O)Nc2ccccc2N2CCOCC2)ccc1[N+](=O)[O-],n,n,n,n,n
CCC(=O)Nc1sc2c(c1C#N)CCC2,n,n,n,n,n
Cc1cc(C)c2c(CCl)cc(=O)oc2c1,n,3.7µM,n,5.2µM,n
O=C(Cn1cnc2sc3c(c2c1=O)CCCC3)NCC(=O)Nc1c(F)cccc1F,n,16.4µM,n,n,n
N#C/C(=C\c1cc2ccccc2nc1N1CCOCC1)C(=O)Nc1ccc(N2CCOCC2)cc1,12µM,n,n,n,n
COc1cccc(-c2cn(-c3cccc(C(F)(F)F)c3)c(=S)[nH]2)c1,n,n,u,n,3.16µM
CCc1ccc(Nc2n[n+](-c3ccccc3)c(-c3c(Cl)cccc3Cl)s2)cc1,n,u,u,u,11µM
